The supplement of paper PMC11732987, “Enantioselective OTUD7B fragment discovery through chemoproteomics screening and high-throughput optimisation” (Communications Chemistry, 2025)

Assays:
Test in all cases: log2 ratio of Biotin-Ahx-Ub-VS probe labelling (fragment/DMSO); higher = less target engagement (more negative = stronger competition), active = hit call of the paper (q ≤ 0.05, log2 ratio ≤ -1)
Conditions in all cases: compound concentration: 200 uM; treatment time: 3 h
USP34 = USP34 (UniProt Q70CQ2)
Method in brief: (§1)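 Average log2 ratios of fragment over vehicle were obtained by unpaired t-test from global-median-normalised Spectronaut label-free quantities. Proteins with ≥2 unique peptides were included. HEK293T lysate (495 µg per sample) was treated in triplicate with fragment at 200 µM or vehicle for 3 h, then with Biotin-Ahx-Ub-VS at 0.5 µM final for 1 h, and labelled DUBs were NeutrAvidin-enriched and run by diaPASEF LC-MS/MS.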

USP36 = target: T1, USP36 (UniProt Q9P275)
T1 sequence (whole entry): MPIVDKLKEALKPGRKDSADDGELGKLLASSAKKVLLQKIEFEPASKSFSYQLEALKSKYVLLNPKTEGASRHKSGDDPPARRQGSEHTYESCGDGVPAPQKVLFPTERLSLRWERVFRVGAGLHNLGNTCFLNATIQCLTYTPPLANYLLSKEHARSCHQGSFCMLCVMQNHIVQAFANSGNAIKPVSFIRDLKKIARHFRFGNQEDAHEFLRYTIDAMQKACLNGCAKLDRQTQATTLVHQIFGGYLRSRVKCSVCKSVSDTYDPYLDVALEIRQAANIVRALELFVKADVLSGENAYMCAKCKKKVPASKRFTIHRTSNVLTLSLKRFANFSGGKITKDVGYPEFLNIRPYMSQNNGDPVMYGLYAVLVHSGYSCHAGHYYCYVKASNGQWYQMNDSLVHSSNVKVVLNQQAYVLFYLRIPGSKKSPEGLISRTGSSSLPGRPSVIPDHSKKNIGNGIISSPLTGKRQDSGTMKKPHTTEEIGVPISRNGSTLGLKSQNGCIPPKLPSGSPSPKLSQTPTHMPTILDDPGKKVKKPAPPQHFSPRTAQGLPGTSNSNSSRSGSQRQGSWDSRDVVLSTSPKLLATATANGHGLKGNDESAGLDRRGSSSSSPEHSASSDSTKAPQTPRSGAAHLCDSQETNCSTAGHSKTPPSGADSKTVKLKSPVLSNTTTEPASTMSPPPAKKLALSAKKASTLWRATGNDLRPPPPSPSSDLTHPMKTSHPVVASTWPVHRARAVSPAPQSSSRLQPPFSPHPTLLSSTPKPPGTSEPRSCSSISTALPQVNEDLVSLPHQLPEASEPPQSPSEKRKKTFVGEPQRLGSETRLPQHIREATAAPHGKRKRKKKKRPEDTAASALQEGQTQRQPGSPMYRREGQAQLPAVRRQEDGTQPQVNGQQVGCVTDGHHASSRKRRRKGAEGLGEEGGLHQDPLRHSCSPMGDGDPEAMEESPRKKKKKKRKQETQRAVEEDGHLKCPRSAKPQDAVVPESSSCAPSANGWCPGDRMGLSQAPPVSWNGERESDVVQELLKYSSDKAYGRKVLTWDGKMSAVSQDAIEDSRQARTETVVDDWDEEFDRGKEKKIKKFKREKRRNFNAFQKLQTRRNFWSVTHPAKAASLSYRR
Method in brief: as §1

USP38 = target: T2, USP38 (UniProt Q8NB14)
T2 sequence (whole entry): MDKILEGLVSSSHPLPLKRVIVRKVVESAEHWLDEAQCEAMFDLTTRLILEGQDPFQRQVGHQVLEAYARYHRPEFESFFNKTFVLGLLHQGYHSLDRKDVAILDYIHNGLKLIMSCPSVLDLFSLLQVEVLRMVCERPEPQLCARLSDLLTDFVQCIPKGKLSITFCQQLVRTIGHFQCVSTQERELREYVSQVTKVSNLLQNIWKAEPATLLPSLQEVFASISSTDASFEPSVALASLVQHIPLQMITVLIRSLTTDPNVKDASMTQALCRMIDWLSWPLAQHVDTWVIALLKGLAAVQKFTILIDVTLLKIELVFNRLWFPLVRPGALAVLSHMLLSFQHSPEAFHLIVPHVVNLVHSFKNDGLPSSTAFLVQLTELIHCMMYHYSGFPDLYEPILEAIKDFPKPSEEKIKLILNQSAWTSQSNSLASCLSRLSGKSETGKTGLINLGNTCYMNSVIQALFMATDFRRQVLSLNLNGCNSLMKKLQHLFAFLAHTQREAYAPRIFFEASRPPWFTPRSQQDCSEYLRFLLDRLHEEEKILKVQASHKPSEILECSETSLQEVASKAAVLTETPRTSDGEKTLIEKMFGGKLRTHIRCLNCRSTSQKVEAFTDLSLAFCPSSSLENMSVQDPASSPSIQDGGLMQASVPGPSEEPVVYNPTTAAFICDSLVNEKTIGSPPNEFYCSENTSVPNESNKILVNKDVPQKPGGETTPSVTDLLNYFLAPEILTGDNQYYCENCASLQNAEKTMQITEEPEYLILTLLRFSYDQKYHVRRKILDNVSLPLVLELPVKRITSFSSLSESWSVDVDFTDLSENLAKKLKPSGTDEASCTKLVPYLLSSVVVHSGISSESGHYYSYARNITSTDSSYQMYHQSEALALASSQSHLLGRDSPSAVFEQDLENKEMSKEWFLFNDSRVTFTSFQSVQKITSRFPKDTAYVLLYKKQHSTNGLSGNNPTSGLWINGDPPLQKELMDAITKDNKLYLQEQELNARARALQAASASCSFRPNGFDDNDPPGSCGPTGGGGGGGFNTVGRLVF
Method in brief: as §1

USP39 = target: T3, USP39 (UniProt Q53GS9)
T3 sequence (whole entry): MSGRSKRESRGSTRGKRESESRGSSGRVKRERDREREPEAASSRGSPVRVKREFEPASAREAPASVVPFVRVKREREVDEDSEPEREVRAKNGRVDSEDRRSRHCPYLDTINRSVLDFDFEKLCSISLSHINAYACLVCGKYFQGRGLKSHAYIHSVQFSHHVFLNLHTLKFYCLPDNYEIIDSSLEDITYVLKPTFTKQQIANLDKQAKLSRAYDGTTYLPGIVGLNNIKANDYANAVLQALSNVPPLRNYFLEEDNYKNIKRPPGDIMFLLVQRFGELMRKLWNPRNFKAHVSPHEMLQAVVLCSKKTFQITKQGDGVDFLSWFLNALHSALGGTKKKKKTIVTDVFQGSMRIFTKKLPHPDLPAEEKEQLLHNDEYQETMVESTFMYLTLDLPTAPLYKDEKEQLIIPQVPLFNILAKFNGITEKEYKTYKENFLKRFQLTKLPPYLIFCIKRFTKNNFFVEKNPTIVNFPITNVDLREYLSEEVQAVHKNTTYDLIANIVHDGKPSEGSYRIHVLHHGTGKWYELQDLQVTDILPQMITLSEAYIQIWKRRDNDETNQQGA
Method in brief: as §1

USP4 = target: T4, USP4 (UniProt Q13107)
T4 sequence (whole entry): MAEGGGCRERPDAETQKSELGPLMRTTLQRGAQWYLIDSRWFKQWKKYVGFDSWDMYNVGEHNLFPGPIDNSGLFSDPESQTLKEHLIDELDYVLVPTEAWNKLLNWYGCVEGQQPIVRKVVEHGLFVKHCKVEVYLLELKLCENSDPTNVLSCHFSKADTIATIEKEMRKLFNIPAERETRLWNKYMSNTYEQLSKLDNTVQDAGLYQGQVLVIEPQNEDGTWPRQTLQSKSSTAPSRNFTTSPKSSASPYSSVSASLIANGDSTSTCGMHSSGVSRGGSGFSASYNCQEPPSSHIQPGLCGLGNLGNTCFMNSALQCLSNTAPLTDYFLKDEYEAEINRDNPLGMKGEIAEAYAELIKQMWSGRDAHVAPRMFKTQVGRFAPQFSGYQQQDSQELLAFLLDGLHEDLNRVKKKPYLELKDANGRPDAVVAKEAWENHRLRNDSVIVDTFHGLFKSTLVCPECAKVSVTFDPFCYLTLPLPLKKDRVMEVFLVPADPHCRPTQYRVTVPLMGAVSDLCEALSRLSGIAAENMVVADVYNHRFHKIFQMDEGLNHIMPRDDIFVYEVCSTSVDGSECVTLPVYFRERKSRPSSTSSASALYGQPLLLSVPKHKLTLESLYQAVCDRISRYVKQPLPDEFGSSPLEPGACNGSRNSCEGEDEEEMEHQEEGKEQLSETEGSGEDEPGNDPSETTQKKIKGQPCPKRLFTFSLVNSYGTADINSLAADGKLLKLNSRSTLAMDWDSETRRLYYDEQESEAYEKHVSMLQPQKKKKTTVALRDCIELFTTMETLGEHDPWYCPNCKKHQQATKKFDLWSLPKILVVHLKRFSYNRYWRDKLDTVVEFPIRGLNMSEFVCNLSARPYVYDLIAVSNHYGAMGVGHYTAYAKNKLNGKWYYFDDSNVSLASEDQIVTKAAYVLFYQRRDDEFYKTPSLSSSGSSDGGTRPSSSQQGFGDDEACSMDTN
Method in brief: as §1

Measured: log2 ratio of Biotin-Ahx-Ub-VS probe labelling

Sequence of USP34 (Q70CQ2 whole entry, the tested form may be a part): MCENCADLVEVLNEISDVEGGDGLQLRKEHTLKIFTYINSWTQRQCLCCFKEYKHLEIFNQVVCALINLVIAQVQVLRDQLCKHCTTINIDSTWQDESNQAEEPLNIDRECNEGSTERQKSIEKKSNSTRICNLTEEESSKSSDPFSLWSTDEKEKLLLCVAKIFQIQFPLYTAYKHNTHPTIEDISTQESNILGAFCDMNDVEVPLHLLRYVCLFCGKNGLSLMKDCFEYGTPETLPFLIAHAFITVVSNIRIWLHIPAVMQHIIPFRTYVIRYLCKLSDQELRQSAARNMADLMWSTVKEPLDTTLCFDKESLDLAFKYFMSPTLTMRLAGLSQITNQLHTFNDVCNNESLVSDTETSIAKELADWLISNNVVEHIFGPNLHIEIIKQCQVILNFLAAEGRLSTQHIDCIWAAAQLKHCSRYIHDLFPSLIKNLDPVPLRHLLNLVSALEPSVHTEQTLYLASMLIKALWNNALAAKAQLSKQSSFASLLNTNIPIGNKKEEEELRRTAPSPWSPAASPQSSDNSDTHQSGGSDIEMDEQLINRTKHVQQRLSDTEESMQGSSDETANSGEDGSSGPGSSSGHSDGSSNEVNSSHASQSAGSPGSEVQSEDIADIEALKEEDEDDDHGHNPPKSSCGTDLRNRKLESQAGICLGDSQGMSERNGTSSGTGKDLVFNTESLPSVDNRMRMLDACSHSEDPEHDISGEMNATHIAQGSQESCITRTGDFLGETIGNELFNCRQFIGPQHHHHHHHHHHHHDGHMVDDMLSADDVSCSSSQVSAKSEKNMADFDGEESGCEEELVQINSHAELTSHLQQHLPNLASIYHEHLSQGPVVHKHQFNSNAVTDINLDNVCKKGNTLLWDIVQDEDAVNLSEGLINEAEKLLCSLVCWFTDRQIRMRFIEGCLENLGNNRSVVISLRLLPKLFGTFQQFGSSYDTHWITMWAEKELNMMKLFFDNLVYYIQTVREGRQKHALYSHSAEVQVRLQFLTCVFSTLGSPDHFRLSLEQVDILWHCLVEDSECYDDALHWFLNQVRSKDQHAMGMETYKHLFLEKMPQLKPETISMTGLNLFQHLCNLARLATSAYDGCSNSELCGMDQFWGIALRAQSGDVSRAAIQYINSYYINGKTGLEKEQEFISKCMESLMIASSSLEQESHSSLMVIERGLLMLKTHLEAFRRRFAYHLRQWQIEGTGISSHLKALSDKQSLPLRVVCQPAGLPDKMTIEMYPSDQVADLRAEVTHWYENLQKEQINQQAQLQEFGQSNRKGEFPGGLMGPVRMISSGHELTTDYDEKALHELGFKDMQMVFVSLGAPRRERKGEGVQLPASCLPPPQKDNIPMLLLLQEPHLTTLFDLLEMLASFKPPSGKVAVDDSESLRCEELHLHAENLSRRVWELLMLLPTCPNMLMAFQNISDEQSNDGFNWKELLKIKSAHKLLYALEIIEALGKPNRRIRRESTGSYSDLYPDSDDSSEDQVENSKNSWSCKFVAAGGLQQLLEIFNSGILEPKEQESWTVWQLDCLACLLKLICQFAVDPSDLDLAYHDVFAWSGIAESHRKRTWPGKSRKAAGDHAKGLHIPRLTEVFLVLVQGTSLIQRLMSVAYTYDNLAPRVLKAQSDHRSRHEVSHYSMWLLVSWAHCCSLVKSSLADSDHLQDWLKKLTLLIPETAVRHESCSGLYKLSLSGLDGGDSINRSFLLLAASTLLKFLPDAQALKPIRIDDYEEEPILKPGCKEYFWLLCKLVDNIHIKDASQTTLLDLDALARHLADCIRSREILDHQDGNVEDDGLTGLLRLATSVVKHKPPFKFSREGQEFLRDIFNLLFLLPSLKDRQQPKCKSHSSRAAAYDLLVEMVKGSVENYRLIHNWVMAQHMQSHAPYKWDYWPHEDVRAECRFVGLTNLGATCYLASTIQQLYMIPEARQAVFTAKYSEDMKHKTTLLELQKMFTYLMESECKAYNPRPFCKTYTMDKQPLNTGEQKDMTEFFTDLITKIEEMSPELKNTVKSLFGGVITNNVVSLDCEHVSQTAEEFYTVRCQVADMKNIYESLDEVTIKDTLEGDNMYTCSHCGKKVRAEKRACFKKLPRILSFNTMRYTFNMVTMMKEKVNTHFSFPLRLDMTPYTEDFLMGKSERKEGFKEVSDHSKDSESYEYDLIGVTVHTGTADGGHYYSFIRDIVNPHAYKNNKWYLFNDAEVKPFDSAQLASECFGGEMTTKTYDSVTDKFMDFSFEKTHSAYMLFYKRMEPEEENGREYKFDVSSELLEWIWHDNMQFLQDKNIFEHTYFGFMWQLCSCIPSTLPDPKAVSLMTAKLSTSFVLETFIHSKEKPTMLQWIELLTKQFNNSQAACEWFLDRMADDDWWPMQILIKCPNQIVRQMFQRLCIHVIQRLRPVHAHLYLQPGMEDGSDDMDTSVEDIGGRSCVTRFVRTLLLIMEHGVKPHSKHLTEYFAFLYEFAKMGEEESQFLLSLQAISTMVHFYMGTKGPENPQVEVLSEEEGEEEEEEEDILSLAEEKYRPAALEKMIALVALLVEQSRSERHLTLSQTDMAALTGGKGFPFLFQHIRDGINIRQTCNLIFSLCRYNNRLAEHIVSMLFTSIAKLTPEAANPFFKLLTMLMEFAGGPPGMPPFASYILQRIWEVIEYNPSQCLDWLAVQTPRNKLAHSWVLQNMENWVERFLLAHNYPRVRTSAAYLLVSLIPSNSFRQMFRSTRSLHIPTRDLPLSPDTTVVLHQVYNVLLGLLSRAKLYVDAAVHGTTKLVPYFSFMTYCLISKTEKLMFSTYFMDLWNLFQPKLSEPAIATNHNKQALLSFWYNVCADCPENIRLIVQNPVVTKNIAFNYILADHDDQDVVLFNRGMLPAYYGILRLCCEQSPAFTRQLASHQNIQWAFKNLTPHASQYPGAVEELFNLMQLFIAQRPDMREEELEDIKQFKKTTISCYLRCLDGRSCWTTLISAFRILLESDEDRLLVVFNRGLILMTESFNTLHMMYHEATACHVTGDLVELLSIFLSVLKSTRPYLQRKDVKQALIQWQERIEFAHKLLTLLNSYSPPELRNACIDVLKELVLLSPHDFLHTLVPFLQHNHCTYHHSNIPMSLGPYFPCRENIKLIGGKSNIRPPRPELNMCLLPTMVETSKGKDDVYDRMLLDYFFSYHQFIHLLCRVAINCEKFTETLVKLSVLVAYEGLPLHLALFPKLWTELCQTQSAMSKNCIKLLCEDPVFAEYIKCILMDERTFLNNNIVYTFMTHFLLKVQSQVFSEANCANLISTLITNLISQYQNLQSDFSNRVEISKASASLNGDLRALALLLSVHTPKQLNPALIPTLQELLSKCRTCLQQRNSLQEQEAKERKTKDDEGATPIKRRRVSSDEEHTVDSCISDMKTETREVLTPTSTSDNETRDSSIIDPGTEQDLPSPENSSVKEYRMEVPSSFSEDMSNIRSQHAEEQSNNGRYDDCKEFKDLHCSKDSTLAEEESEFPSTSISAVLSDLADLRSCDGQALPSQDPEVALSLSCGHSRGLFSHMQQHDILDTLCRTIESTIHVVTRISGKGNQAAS

O=C(CCl)NC1CCC(C(F)(F)F)CC1 (stereo not given)
inactive: USP34 -0.186 | USP36 -0.0199 | USP38 0.115 | USP39 0.207 | USP4 -0.24
